# Source: PubChem BioAssay (NCI)
# The panel holds about 83,000 compounds, 20% with a hit somewhere; the sample as a whole holds those more often.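 Single-dose data. Exposure time 48 hours. Values below 10 considered active.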 A number with no mark means an inactive call. Activity calls are given as the source filed them.
# System: OVCAR-4 ovarian
# Experiment: NCI-60 one-dose screen, 48 h (100 = growth as untreated, 0 = no growth, -100 = all killed)
# Settings: 10 µM unless noted
# Procedure: Growth inhibition of the OVCAR-4 human tumor cell line is measured as a screen for anti-cancer activity. Cells are grown in 96 well plates and exposed to the test compound for 48 hours. Compounds are tested at a single concentration, which is 10^-5 M for most compounds. The reported endpoint is percent growth (GI% or GIPRCNT), where numbers from 0 - 100% represent growth inhibition, and numbers from -100% - 0 represent cell death. For example, a value of 40 represents 60% growth inhibition. A value of 0 means no net growth occurred over the course of the experiment. A value of -40 indicates 40% of cells at the beginning of the experiment died by the end of the experiment. A value of -100 means all cells are dead at the end of the experiment.
# NCI-60 Human Tumor Cell Lines Screen was performed using the standard one-dose NCI protocol, which is described in more detail at https://dtp.cancer.gov/discovery_development/nci-60/default.htm.
# Compounds with GIPRCNT values below 10 were considered active. Activity score was based on GIPRCNT using the following formula: […]
# Score is 0 for GIPRCNT values of 100 or above, 50 for GIPRCNT values of 0, and 100 for GIPRCNT values of -100.
row,SMILES,growth
1,Cc1c2ncccc2nc2[nH]c3ccc(OCCN(C)C)cc3c12,27.5%
2,CCOC(=O)C1=C(c2ccccc2)N=C2N(c3ccccc3)N=C(C(C)=O)N2C1c1ccc(F)cc1 (stereo not given),97.9%
3,COc1ccc(Nc2ncc(C#N)c(NCCCNC(=O)C3CCC3)n2)cc1,77.7%
4,Cc1ncc(C(=O)Nc2ccc(CN3CCN(C)CC3)c(C(F)(F)F)c2)cc1C#Cc1cnc(N)c2ccc(C#N)cc12,-7.66% (active)
5,CSc1nc2ccc(C)cc2cc1/C=C1/C=C(c2ccccc2)NC1=O,-51.9% (active)
6,COc1ccc2c(c1)oc1c(C)c3c(c(C)c12)C(=O)N(CCOS(C)(=O)=O)C3=O,100%
7,C=C(C)[C@@H]1CC[C@]2(C)[C@H](C=CC3=C4C[C@@](C)(CO)CC[C@]4(C)CC[C@]32C)[C@@]1(C)CCCN,-55.4% (active)
8,Oc1ccc(-c2nc3ccc4[nH]ncc4c3c3c2CCCC3)c(F)c1,51.3%
9,C=CCN=c1sc(-c2ccc3ccccc3c2)cn1NC(=O)c1cc2ccc1CCc1ccc(cc1)CC2,33.5%
10,COc1cc(-c2ccc[nH]2)[nH]c1/C=C1\N=C(C)C(CC(=O)OCC(C)(C)C)=C1C,-91.5% (active)
11,Cc1ccc2c(c1)nc(C)n2-c1ncnc2c1CC(C)c1cc(O)ccc1N2C (stereo not given),67.5%
12,CN(C)c1ccc(CNCCO)cc1,112%
13,CCN(CC)CCCC(Cc1ccccc1)Nc1c2ccc(Cl)cc2nc2ccc(OC)cc12 (stereo not given),30.8%
14,Cc1c2cnccc2c(C)c2c1c1cc(CO)ccc1n2C,-56.2% (active)
15,O=C(NN1C(=O)CSC1c1cccc([N+](=O)[O-])c1)c1ccc(NC(=O)c2ccccn2)cc1 (stereo not given),110%
16,Cn1c(=O)[nH]c(=O)c2nc3c(nc21)-c1ccccc1C3=O,102%
17,COc1ccc(/C=C2\CN(C(=O)C(Cl)Cl)C/C(=C\c3ccc(OC)c(OC)c3)C2=O)cc1OC,19.8%
18,COc1ccccc1S(=O)(=O)Nc1ccc2c3c(cc(CCC(=O)NCCCCNc4cccc5c4C(=O)N(C4CCC(=O)NC4=O)C5=O)cc13)C(=O)N2C (stereo not given),-19.8% (active)
19,CN(C)/C(N)=N/N=C(\c1ccccc1)c1ccccn1,86.6%
20,O=C(/C=C/c1ccccc1)c1cccc2ccccc12,41.3%

row,SMILES,growth
1,COc1ccc(/C=N/NC(=O)Cn2c(-c3ccc(S(C)(=O)=O)cc3)nc3ccccc32)cc1,117%
2,O=c1cc(CNc2cc(F)cc(F)c2)c2ccc(I)cc2[nH]1,60.2%
3,Cc1sc2nc(NCCN)[nH]c(=O)c2c1C,85.1%
4,CC1=C2CC/C(C)=C/CC[C@]3(C)O[C@H]3CC/C(C)=C/[C@H]2OC1,95.2%
5,CCOC(=O)CC1CSC(N/N=C/c2ccc(F)c(Br)c2)=N1 (stereo not given),89.1%
6,CC[C@@H](C(=O)[C@@H](C)[C@@H](O)[C@H](C)[C@@H]1O[C@@H]([C@@H](CC)C(=O)ONC(=O)c2ccccc2O)CC[C@@H]1C)C1O[C@]2(C=CC(=O)[C@]3(CC[C@@](C)([C@H]4CC[C@](O)(CC)[C@H](C)O4)O3)O2)[C@H](C)C[C@@H]1C (stereo not given in full),53.3%
7,Cc1oc(-c2ccc(Cl)cc2)nc1C1=NN(C(=O)c2ccncc2)C(c2ccccc2)C1 (stereo not given),85.4%
8,Cn1c2ccccc2c2c3c(c4c5cc(Br)ccc5n(C)c4c21)C(=O)N(O)C3=O,53.7%
9,O=C(/C=C/c1cccc(Oc2ccccc2)c1)c1ccc(Nc2nc(Nc3ccc(F)cc3)nc(Nc3ccc(Cl)cc3)n2)cc1,97.9%
10,COc1cc([C@@H](CCO)C[C@H](C)c2ccc3ccccc3c2)cc(OC)c1OC,55.8%
11,N#Cc1c(-c2ccccc2)cc(-c2ccccc2)n(CCCCC(=O)NO)c1=O,34%
12,COc1ccc(C(=O)Nc2ncc(Cc3ccc(Cl)cc3)s2)cc1,49.1%
13,COC(=O)c1c2c(c[n+]([O-])c1C)C(=O)C=C(NCc1ccccc1)C2=O,-98.8% (active)
14,CN1C(=O)/C(=C/c2ccc(C(=O)Nc3ncc(Cc4cccc(C(F)(F)F)c4)s3)cc2)SC1=S,34.4%
15,CCOC(=O)C1=C(CC(O)c2ccc(OC)cc2OC)NC(=O)NC1c1ccccc1 (stereo not given),106%
16,C#CCOc1cccc(Nc2ncnc3c2ncn3C2CCN(C(=O)CCl)C2)c1 (stereo not given),-51.7% (active)
17,CCCn1c(=S)sc2c(NNC(C)=O)nc(C)nc21,101%
18,Cc1cc(C)c2c(c1)N(C)c1ncnc(-n3c(C)nc4cc(C)ccc43)c1CC2C (stereo not given),58.1%
19,O=C1c2cccnc2C(=O)c2c1c(C(=O)OCCc1ccccn1)c1ccccn21,4.6% (active)
20,Cc1cc(=O)oc2cc(Oc3nc(Br)cn4c(Br)cnc34)ccc12,45.5%
